The results in this text go back to the supplement of paper PMC12645437, “Orthogonal IMiD-Degron Pairs Induce Selective Protein Degradation in Cells” (ACS Chemical Biology, 2025).

The full ranking holds about 8,300 sequences; the median of “log2 fold change of degron read counts, EGFP-low vs EGFP+ sorted cells (limma voom), compound-induced degradation” is about -1.1, and the highest 2% start at about 3.2. Only a selection was taken, and the highest values are over-represented in it overall.

The target in the experiment is T1, CRBN, Q96SW2.
T1 chain: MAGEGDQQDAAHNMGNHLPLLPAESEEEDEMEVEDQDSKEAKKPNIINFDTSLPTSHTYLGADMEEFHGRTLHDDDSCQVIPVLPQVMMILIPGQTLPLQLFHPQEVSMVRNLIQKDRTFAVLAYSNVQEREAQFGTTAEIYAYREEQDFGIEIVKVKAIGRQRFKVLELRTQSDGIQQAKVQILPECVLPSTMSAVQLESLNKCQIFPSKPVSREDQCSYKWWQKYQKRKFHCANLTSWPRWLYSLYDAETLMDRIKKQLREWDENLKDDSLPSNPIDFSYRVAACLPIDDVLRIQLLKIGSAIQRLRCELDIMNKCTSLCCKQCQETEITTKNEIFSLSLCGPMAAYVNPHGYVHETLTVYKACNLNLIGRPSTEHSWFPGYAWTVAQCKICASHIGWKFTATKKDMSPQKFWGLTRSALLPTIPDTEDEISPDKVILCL
The experiment in a line: log2 fold change of degron read counts, EGFP-low vs EGFP+ sorted cells (limma voom), compound-induced degradation; higher = more compound-induced degradation of the degron-EGFP fusion; degrons are variants of IKZF1/3 zinc finger 2; compound dose not given here. The following applies: Jurkat, 18 h.

Setting [1] is: compound: compound 19 (5-tert-butyl-thalidomide).
Setting [2] is: compound: compound 22 (5-morpholino-thalidomide).
Setting [3] is: compound: compound 33 (diphenyl IMiD analogue).
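Also: pooled lentiviral library of zinc finger degron-EGFP fusions in mCherry-positive Jurkat cells, FACS-sorted after compound exposure, with degron abundance counted by next-generation sequencing.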

On to LGCPICGFTCTQKGNLLRHIKL [46L_47G_49P_50I_52G_53F_54T_55C_67L_, Q9UKT9], for which the “log2 fold change of degron read counts” value under setting [1] is 3.65, the “log2 fold change of degron read counts” value under setting [2] stood at 2.87, the “log2 fold change of degron read counts” value under setting [3] is 1.97 and the “log2 fold change of degron read counts” value (compound: thalidomide) stood at 1.36.

On to LECPICGFTCTQKGNLLRHIKL [46L_47E_49P_50I_52G_53F_54T_55C_67L_, Q9UKT9], for which the “log2 fold change of degron read counts” value under setting [1] stood at 1.1, the “log2 fold change of degron read counts” value under setting [2] is 0.00767, the “log2 fold change of degron read counts” value under setting [3] worked out at 2.64 and the “log2 fold change of degron read counts” value (compound: thalidomide) turned out to be 3.38.

As to LWCPICGFTCTQKGNLLRHIKL [46L_47W_49P_50I_52G_53F_54T_55C_67L_, Q9UKT9], the “log2 fold change of degron read counts” value under setting [1] stood at 3.24, the “log2 fold change of degron read counts” value under setting [2] was found to be 3.71, the “log2 fold change of degron read counts” value under setting [3] is 3.05 and the “log2 fold change of degron read counts” value (compound: thalidomide) was determined as 2.09.

With LYCPICGFTCTQKGNLLRHIKL [46L_47Y_49P_50I_52G_53F_54T_55C_67L_, Q9UKT9], the “log2 fold change of degron read counts” value is, setting by setting: under setting [1], 3.6; under setting [2], 3.63; under setting [3], 2.97; (compound: thalidomide) 2.63.

Turning to LECEICGFTCTQKGNLLRHIKL [46L_47E_49E_50I_52G_53F_54T_55C_67L_, Q9UKT9], the “log2 fold change of degron read counts” value is, setting by setting: under setting [1], 0.26; under setting [2], -0.872; under setting [3], 1.66; (compound: thalidomide) 2.87.

As for LQCNQCGFICTQKGNLLRHIKL [46L_47Q_49N_50Q_52G_53F_54I_55C_67L_, Q9UKT9], the “log2 fold change of degron read counts” value runs as follows: under setting [1], -2.79; under setting [2], -2.4; under setting [3], -2.23; (compound: thalidomide) -0.473.

As to FVCNQCGRTFTQKGNLLRHIKL [46F_47V_49N_50Q_52G_53R_54T_55F_67L_, Q9UKT9], the “log2 fold change of degron read counts” value is -2.81 under setting [1], -2.9 under setting [2], -2.85 under setting [3] and -2.6 (compound: thalidomide).

FACDQCGAIFTQKGNLLRHIKL [46F_47A_49D_50Q_52G_53A_54I_55F_67L_, Q9UKT9]: the “log2 fold change of degron read counts” value under setting [1] is -1.3, the “log2 fold change of degron read counts” value under setting [2] was -2.79, the “log2 fold change of degron read counts” value under setting [3] was -2.17 and the “log2 fold change of degron read counts” value (compound: thalidomide) was -2.61.
